Measured values taken from PubChem BioAssay.
Inconclusive results are not listed. Active and inactive are the calls of the source. Unless noted, no stated cut-off is given here; in the data, active means inhibition above about 80%; inactive means the rest.

Assays:
[1] = viability loss in pontine glioma line – cell-based, JHH-DIPG-1, MIPE4.0, CellTiter-Glo, qHTS, dose response (AID 1347062; cut-off not given, nearly all actives have AC50 up to about 27 µM); details: JHH-DIPG-1 viability, CellTiter-Glo ATP luminescence
[2] = viability loss in pontine glioma line – cell-based, SU-DIPG-IV, MIPE4.0, CellTiter-Glo, qHTS, dose response (AID 1347063; cut-off not given, nearly all actives have AC50 up to about 30 µM;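 further: compound exposure lasted 48 hours before the viability readout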); details: CellTiter-Glo ATP luminescence
[3] = growth inhibition of DIPG cells – cell-based, MIPE4.0 library, CellTiter-Glo luminescence, qHTS (AID 1347066; cut-off not given, nearly all actives have AC50 up to about 30 µM;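 further: cells exposed to compound for 48 hours before readout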); details: SU-DIPG-VI viability, CellTiter-Glo ATP luminescence
[4] = target: ATP-dependent translocase ABCB1 (Homo sapiens) (UniProt P08183); assay: P-glycoprotein substrate transport blockade – cell-based (AID 377; in the data active means fluorescence slope change above about 50%); details: MDR1-expressing cells, fluorescent substrate accumulation slope; stronger effect = higher value; concentration not given here
Sequence of ATP-dependent translocase ABCB1 (Homo sapiens) (P08183 whole entry, looked up): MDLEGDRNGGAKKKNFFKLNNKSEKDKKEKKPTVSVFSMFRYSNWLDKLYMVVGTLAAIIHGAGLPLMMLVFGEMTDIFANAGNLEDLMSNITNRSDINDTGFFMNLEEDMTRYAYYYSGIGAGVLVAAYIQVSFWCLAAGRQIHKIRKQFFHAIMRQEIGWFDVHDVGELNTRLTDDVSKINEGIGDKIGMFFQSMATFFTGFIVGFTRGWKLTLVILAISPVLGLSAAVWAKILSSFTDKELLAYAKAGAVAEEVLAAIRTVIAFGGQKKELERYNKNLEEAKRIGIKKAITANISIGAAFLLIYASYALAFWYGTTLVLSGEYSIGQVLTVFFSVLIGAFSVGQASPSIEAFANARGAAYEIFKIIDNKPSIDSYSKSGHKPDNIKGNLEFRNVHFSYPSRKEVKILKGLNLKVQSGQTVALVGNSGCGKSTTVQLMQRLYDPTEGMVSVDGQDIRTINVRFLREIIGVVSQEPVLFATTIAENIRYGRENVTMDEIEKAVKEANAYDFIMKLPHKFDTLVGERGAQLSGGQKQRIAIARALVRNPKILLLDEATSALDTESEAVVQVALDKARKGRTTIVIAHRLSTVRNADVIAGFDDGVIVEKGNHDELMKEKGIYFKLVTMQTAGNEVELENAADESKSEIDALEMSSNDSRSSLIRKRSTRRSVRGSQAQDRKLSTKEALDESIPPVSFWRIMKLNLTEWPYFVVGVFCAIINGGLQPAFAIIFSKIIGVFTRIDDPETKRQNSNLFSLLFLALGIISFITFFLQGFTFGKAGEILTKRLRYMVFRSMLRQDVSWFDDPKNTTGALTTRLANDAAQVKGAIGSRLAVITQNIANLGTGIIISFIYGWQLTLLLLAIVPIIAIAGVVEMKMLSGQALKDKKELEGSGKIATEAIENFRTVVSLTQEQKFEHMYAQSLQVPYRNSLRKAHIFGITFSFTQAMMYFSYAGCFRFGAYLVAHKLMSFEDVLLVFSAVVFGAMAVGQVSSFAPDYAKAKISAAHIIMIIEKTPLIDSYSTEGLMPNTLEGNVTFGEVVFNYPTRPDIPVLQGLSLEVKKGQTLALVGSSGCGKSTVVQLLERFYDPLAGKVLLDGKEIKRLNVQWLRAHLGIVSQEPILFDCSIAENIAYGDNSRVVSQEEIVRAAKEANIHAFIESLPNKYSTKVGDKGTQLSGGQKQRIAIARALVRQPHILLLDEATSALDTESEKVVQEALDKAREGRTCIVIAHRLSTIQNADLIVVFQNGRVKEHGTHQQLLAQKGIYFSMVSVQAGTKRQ

[5] = viability loss in pontine glioma line – cell-based, SU-DIPG-XXV, MIPE5.0, CellTiter-Glo, qHTS, dose response (AID 1347065; cut-off not given, nearly all actives have AC50 up to about 26 µM;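 further: cells exposed to compound for 48 hours before ATP readout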); details: CellTiter-Glo ATP luminescence
[6] = JHH-DIPG-1 glioma cell viability, MIPE5.0 library, CellTiter-Glo luminescence, qHTS (AID 1347067; cut-off not given, nearly all actives have AC50 up to about 26 µM;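 further: cells exposed to compound for 48 hours before readout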); details: JHH-DIPG-1 glioma viability, CellTiter-Glo ATP luminescence
[7] = growth inhibition of DIPG cells – cell-based, MIPE5.0 library, qHTS (AID 1347068; cut-off not given, nearly all actives have IC50 up to about 30 µM); details: SU-DIPG-XXV viability
[8] = target: Mitogen-activated protein kinase 7 (Homo sapiens) (UniProt Q13164); assay: Gal4-ERK5 driven luciferase induction – cell-based, HTS, primary screen (AID 1508626;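 active means luciferase signal above three times the same-plate solvent-only control wells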;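 further: luciferase driven by Gal4-ERK5 fusion binding five Gal4 sites before minimal TATA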); details: HeLa Gal4-ERK5 transactivation, 18 h, at 5 µM, stronger effect = higher value
Sequence of Mitogen-activated protein kinase 7 (Homo sapiens) (Q13164 whole entry, looked up, the tested form may be a part): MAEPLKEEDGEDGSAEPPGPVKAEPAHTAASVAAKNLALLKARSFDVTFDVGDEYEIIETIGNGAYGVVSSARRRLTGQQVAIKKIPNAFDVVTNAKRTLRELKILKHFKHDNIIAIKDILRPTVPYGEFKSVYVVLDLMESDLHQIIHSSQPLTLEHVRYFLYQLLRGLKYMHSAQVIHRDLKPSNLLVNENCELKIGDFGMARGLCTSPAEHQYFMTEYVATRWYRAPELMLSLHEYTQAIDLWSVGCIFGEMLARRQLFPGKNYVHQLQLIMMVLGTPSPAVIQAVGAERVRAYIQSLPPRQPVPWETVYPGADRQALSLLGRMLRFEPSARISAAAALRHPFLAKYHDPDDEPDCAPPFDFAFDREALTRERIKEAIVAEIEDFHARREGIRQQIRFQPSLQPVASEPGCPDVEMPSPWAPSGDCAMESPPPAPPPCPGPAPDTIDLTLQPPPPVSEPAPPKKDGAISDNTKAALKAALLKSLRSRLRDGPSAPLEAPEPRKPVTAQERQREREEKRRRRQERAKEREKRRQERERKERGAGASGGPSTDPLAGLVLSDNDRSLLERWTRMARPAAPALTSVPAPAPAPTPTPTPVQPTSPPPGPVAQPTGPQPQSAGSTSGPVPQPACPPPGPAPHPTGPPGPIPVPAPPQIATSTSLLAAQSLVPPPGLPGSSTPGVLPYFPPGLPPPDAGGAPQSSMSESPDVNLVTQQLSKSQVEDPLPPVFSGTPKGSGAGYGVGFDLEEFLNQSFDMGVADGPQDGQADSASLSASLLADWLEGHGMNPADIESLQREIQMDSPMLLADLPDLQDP

[9] = galactose survival enhancers in mitochondrial complex I cybrids – cell-based, galactose medium, ATP luminescence, primary screen (AID 1645843;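 active means z-score of at least 1.8 in each of two replicates, scored against plate mean and spread of sample wells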;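 further: positive z means more ATP and so rescue of galactose-driven cybrid death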); details: complex I mutant cybrid cells, 72 h, stronger effect = higher value
[10] = growth inhibition, single agents and combos, LFS_MB_1R, cell-based, cisplatin or BGB combos, synergistic combos for chromothripsis tumors (AID 1671452); details: LFS_MB_1R medulloblastoma cells, stronger effect = higher value;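 further: cells exposed for 96 hours before readout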
[11] = growth inhibition, single agents and combos, CRL2098, cell-based, BGB or cisplatin IC20 combos, synergistic combos for chromothripsis tumors (AID 1671454); details: CRL2098 osteosarcoma cells, drug combinations, stronger effect = higher value;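 further: cells exposed for 96 h before readout; 0% = vehicle DMSO and 100% = killing by high DMSO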
[12] = growth inhibition, single agents and combos, HD-MB03, cell-based, BGB or cisplatin IC20 combos, synergistic combos for chromothripsis tumors (AID 1671455; in the data active means inhibition above about 83%;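 further: 0% = vehicle DMSO and 100% = high DMSO as cytotoxic control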); details: HD-MB03 medulloblastoma cells, stronger effect = higher value
[13] = growth inhibition, single agents and combos, UWB1.289, cell-based, BGB or cisplatin combos, synergistic combos for chromothripsis tumors (AID 1671456); details: UWB1.289 ovarian carcinoma cells, stronger effect = higher value;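 further: cells exposed to compound for four days; 0% = vehicle DMSO and 100% = killing by high DMSO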
[14] = growth inhibition, single agents and combos, LFS_MB_2R, cell-based, cisplatin combos, synergistic combos for chromothripsis tumors (AID 1671457); details: LFS_MB_2R medulloblastoma cells, stronger effect = higher value;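 further: cells exposed to compound for four days before readout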
[15] = UWB1.289_BRCA1 ovarian cancer growth, cell-based, BGB or cisplatin combinations (AID 1671459); details: UWB1.289 BRCA1 ovarian carcinoma, drug combinations, stronger effect = higher value
[16] = drug combination toxicity in non-malignant astrocytes – cell-based, BGB or cisplatin IC20 combos, cytotoxicity control for chromothriptic childhood tumor combination screen (AID 1671460); details: Human astrocytes, viability inhibition, drug combinations, at 0.5 µM, stronger effect = higher value;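 further: cells exposed to compounds for 96 hours before viability readout; 0% = vehicle and 100% = killing control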
[17] = BT084 cell growth, single and combined drugs, ICGC_MB145, cisplatin and BGB IC40 combos (AID 1671461); details: BT084 medulloblastoma cells, drug combinations, stronger effect = higher value;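 further: cells exposed to drugs for 96 hours; 0% = vehicle DMSO and 100% = high DMSO full killing control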
[18] = RCMB18 cell growth, single agent and combined, cisplatin and BGB IC40 combos (AID 1671462); details: RCMB18 medulloblastoma cells, stronger effect = higher value;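 further: cells exposed to compound for four days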
[19] = CRL1545 cell growth, single agent and combined, cisplatin and BGB IC20 combos (AID 1671464); details: CRL1545 osteosarcoma cells, stronger effect = higher value;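 further: cells exposed to compound for 96 hours before readout; 0% = vehicle DMSO and 100% = high DMSO killing control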
[20] = measured here: combination with cisplatin, at 0.5 µM
[21] = measured here: combination with cisplatin, at 5 µM

## C[C@H]1[C@H](NC(=O)/C(=N/OC(C)(C)C(=O)O)c2csc(N)n2)C(=O)N1S(=O)(=O)O (stereo in doubt)
[1]
  outcome: inactive
[2]
  outcome: inactive
[3]
  outcome: inactive

## OC(CCN1CCCCC1)(c1ccccc1)C1CC2C=CC1C2 (stereo not drawn)
[4]
  fluorescence slope change: 23% (inactive)
[1]
  outcome: inactive
[2]
  outcome: inactive
[5]
  outcome: inactive
[3]
  outcome: inactive
[6]
  outcome: inactive
[7]
  outcome: inactive
[8]
  luciferase signal: 60 AU (inactive)
[9]
  z-score: -0.86 (inactive)

## C#CCN(C)CCCOc1ccc(Cl)cc1Cl
[9]
  z-score: -0.39 (inactive)

## CN1CCN(c2c(F)cc3c(=O)c(C(=O)O)cn(CCF)c3c2F)CC1
[1]
  outcome: inactive
[2]
  outcome: inactive
[9]
  z-score: 0.245 (inactive)
[10]; at 0.5 µM
  inhibition: -3.54% (inactive)
[10]; measured here: combination with BGB IC40, at 0.05 µM
  inhibition: 5.98%
[10]; [20]
  inhibition: 2.19%
[10]; [21]
  inhibition: -16.1%
[11]; at 0.5 µM
  inhibition: 11.6% (inactive)
[11]; measured here: combination with BGB at IC20, at 0.5 µM
  inhibition: -0.381%
[11]; measured here: combination with cisplatin at IC20, at 0.5 µM
  inhibition: 26.4%
[12]; at 0.5 µM
  inhibition: 6.76% (inactive)
[12]; measured here: combo with BGB at IC20, at 0.5 µM
  inhibition: 8.44%
[12]; measured here: combo with cisplatin at IC20, at 0.5 µM
  inhibition: 5.72%
[13]; at 0.5 µM
  inhibition: 9.66% (inactive)
[13]; measured here: inhibition with BGB combination, at 0.05 µM
  inhibition: -0.955%
[13]; measured here: inhibition with cisplatin combination, at 0.05 µM
  inhibition: 3.11%
[14]; at 0.5 µM
  inhibition: 7.8% (inactive)
[14]; [20]
  inhibition: 7.66%
[14]; [21]
  inhibition: -16.2%
[15]; BGB combination, concentration series, at 5 µM
  inhibition: 7.04%
[15]; at 0.5 µM
  inhibition: 5.73% (inactive)
[15]; cisplatin combination, concentration series, at 5 µM
  inhibition: -0.678%
[16]
  inhibition: 5.13% (inactive)
[16]; measured here: combo with BGB IC20
  inhibition: 2.15%
[16]; measured here: combo with cisplatin IC20
  inhibition: 3.47%
[17]; at 0.5 µM
  inhibition: -2.41% (inactive)
[17]; cisplatin combination, at 0.5 µM
  inhibition: -7.17%
[17]; cisplatin combination, at 5 µM
  inhibition: 4.75%
[17]; measured here: BGB IC40 combination 0.05 uM, at 0.05 µM
  inhibition: 34.4%
[17]; single agent, at 5 µM
  inhibition: 1.35%
[18]; at 0.5 µM
  inhibition: 18.3% (inactive)
[18]; cisplatin combo, at 5 µM
  inhibition: 48%
[18]; measured here: BGB IC40 combination, at 0.05 µM
  inhibition: -3.02%
[18]; [20]
  inhibition: 34.2%
[18]; single agent, at 5 µM
  inhibition: -5.57%
[19]; at 0.5 µM
  inhibition: -0.47% (inactive)
[19]; measured here: with BGB IC20 combination, at 0.5 µM
  inhibition: -8.63%
[19]; measured here: with cisplatin IC20 combination, at 0.5 µM
  inhibition: 1.43%
[19]; single agent, at 0.05 µM
  inhibition: 8.93%
[19]; single agent, at 5 µM
  inhibition: 2.13%
